From PubChem BioAssay (NCI)
The panel holds about 83,000 compounds, 20% with a hit somewhere; the sample as a whole holds those more often.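 Results are percent growth after 48 hours of single-concentration exposure. 100 means growth as in untreated cells, lower positive values show inhibition; negative values down to -100 show cell death.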 Active and inactive are the calls of the source. Rule for the calls: active = growth percent below 10; inactive = the rest.

How the values were obtained:
Assay in all cases: NCI-60 one-dose screen, 48 h (100 = growth as untreated, 0 = no growth, -100 = all killed)
Conditions in all cases: 10 µM unless noted
NCI-H23 lung = test system: NCI-H23 lung
NCI-H226 lung = test system: NCI-H226 lung
NCI-H322M lung = test system: NCI-H322M lung
HOP-62 NSCLC = test system: HOP-62 NSCLC
NCI-H460 lung = test system: NCI-H460 lung
HOP-92 NSCLC = test system: HOP-92 NSCLC
NCI-H522 lung = test system: NCI-H522 lung
A549/ATCC NSCLC = test system: A549/ATCC NSCLC
786-0 renal = test system: 786-0 renal
DU-145 prostate = test system: DU-145 prostate
K-562 leukemia = test system: K-562 leukemia
MALME-3M melanoma = test system: MALME-3M melanoma
MDA-MB-231 breast = test system: MDA-MB-231 breast
RXF 393 renal = test system: RXF 393 renal
SF-268 CNS = test system: SF-268 CNS
SF-295 CNS = test system: SF-295 CNS
SF-539 CNS = test system: SF-539 CNS
UACC-257 melanoma = test system: UACC-257 melanoma
M14 melanoma = test system: M14 melanoma

Measured: growth

N#Cc1c(-c2ccc(C(F)(F)F)cc2)cc(N2CC(O)C2)n2c1nc1ccccc12
active: HOP-62 NSCLC 7.8% | HOP-92 NSCLC -3.02% | MALME-3M melanoma -3.85%
inactive: NCI-H23 lung 67.7% | NCI-H226 lung 16.9% | NCI-H322M lung 60.8% | NCI-H460 lung 27.8% | NCI-H522 lung 34.7% | A549/ATCC NSCLC 48.1% | 786-0 renal 20.7% | DU-145 prostate 71.4% | K-562 leukemia 110% | MDA-MB-231 breast 39.2% | RXF 393 renal 21.5% | SF-268 CNS 32.7% | SF-295 CNS 28.1% | SF-539 CNS 36.2% | UACC-257 melanoma 51.9% | M14 melanoma 80.6%

COc1ccc(/C=C(\C#N)n2nnc3cc(F)c(F)cc32)c(OC)c1OC
inactive: NCI-H23 lung 71.8% | NCI-H226 lung 83% | NCI-H322M lung 76% | HOP-62 NSCLC 82.9% | NCI-H460 lung 71.4% | HOP-92 NSCLC 83.5% | NCI-H522 lung 51.4% | A549/ATCC NSCLC 84.2% | 786-0 renal 93.9% | DU-145 prostate 24.5% | K-562 leukemia 23% | MALME-3M melanoma 93.4% | MDA-MB-231 breast 61.7% | RXF 393 renal 41.1% | SF-268 CNS 83.5% | SF-295 CNS 105% | SF-539 CNS 92.1% | UACC-257 melanoma 64.4% | M14 melanoma 72.7%

N#Cc1c(N)n2c(nc1=Nc1ccc(Cl)cc1)sc1cc(Cl)ccc12
active: SF-295 CNS -2.32%
inactive: NCI-H23 lung 66.6% | NCI-H226 lung 36.7% | NCI-H322M lung 91% | HOP-62 NSCLC 96.9% | NCI-H460 lung 95.1% | HOP-92 NSCLC 76.6% | NCI-H522 lung 93% | A549/ATCC NSCLC 75.4% | 786-0 renal 51.4% | DU-145 prostate 97.7% | K-562 leukemia 92.1% | MALME-3M melanoma 85.4% | MDA-MB-231 breast 67.1% | RXF 393 renal 65.1% | SF-268 CNS 56.4% | SF-539 CNS 103% | UACC-257 melanoma 54.4% | M14 melanoma 62.2%

COc1cc(CNC(=O)/C=C/C=C/c2ccc3c(c2)OCO3)ccc1OCc1cn(-c2ccc(Cl)c(Cl)c2)nn1
inactive: NCI-H226 lung 31.2% | NCI-H322M lung 21.6% | SF-268 CNS 18% | SF-539 CNS 74.4%
active: NCI-H23 lung -34.1% | HOP-62 NSCLC -19.8% | NCI-H460 lung -57.5% | HOP-92 NSCLC -14.7% | NCI-H522 lung 5.67% | A549/ATCC NSCLC 2.23% | 786-0 renal -40.6% | DU-145 prostate -32.3% | K-562 leukemia 5.49% | MALME-3M melanoma -54.7% | MDA-MB-231 breast 5.5% | RXF 393 renal -24% | SF-295 CNS -39% | UACC-257 melanoma -17.4% | M14 melanoma -30.4%

C[C@@H]1C(=O)N(C[C@@H](Cc2ccccc2)NC(=O)OCc2ccccc2)[C@]1(Cc1ccccc1)C(=O)OCc1ccccc1
inactive: NCI-H23 lung 37.1% | NCI-H226 lung 36.3% | NCI-H322M lung 56.4% | HOP-62 NSCLC 67.3% | NCI-H460 lung 38.3% | HOP-92 NSCLC 30.1% | NCI-H522 lung 44.3% | A549/ATCC NSCLC 22.8% | 786-0 renal 52.9% | DU-145 prostate 78.3% | K-562 leukemia 36.5% | MALME-3M melanoma 24.9% | MDA-MB-231 breast 41.9% | RXF 393 renal 34.8% | SF-268 CNS 56.7% | SF-295 CNS 21.4% | SF-539 CNS 59.6% | UACC-257 melanoma 19.7% | M14 melanoma 44.8%

C[C@H]1[C@H](C)CC[C@]2(C(=O)N3CCN(C)CC3)CC[C@]3(C)C(=CC[C@@H]4[C@@]5(C)C/C(=C/c6cccnc6)C(=O)C(C)(C)[C@@H]5CC[C@]43C)[C@H]12
active: NCI-H23 lung -51.2% | NCI-H226 lung -57.2% | NCI-H322M lung -52.8% | HOP-62 NSCLC -95.9% | NCI-H460 lung -65.1% | HOP-92 NSCLC -81.7% | NCI-H522 lung -79.3% | A549/ATCC NSCLC -73.7% | 786-0 renal -85% | DU-145 prostate -81.5% | K-562 leukemia -46.3% | MALME-3M melanoma -87.3% | MDA-MB-231 breast -80.1% | RXF 393 renal -94.4% | SF-268 CNS -80.3% | SF-295 CNS -84.6% | SF-539 CNS -84.6% | UACC-257 melanoma -65.3% | M14 melanoma -81.8%

Cc1ccc2c(n1)C(=O)C(Oc1ccc(F)cc1)=CC2=O
active: NCI-H522 lung -43.9%
inactive: NCI-H23 lung 94.9% | NCI-H226 lung 76.5% | NCI-H322M lung 101% | HOP-62 NSCLC 125% | NCI-H460 lung 101% | HOP-92 NSCLC 123% | A549/ATCC NSCLC 99.4% | 786-0 renal 107% | DU-145 prostate 114% | K-562 leukemia 20% | MALME-3M melanoma 93.9% | MDA-MB-231 breast 105% | RXF 393 renal 107% | SF-268 CNS 90.8% | SF-295 CNS 101% | SF-539 CNS 95.9% | UACC-257 melanoma 95.5% | M14 melanoma 103%

Cc1cc(-c2ccccc2)cc(SC#N)[n+]1[O-]
inactive: NCI-H23 lung 55.9% | NCI-H226 lung 69.4% | NCI-H322M lung 50.5% | HOP-62 NSCLC 40.2% | NCI-H460 lung 19% | HOP-92 NSCLC 82.2% | NCI-H522 lung 39.2% | A549/ATCC NSCLC 33.7% | 786-0 renal 41.1% | DU-145 prostate 46.6% | K-562 leukemia 16% | MALME-3M melanoma 59.3% | MDA-MB-231 breast 52.7% | RXF 393 renal 49.6% | SF-268 CNS 43.3% | SF-295 CNS 23.2% | SF-539 CNS 43.5% | UACC-257 melanoma 59.2% | M14 melanoma 19.3%
